Results taken from the supplement of paper PMC12636033.
± gives the standard deviation of the averaged measurements. The full ranking holds about 33,000 sequences; the median of “E-score (rank enrichment, -0.5 to 0.5)” is about -0.0075, and the highest 2% start at about 0.23. This excerpt belongs to a sample that is enriched for the highest values.

What follows are sequences tested on WT Max(13-93) synthetic (M65Nle) (assay: PBM 8-mer E-score (E-score (rank enrichment, -0.5 to 0.5)); higher = stronger preferential binding).
Description: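 Protein binding microarray (universal PBM chip covering all 10-mers in fixed probe flanks) with chemically synthesized human Max(13-93) bHLH-LZ analogs (not full-length Max) bearing noncanonical residues (hArg, Tha, Aib, Nle at 65) and aromatic Cys staples. Read-out per 8-mer (and its reverse complement): E-score (rank-based enrichment, -0.5 to 0.5) and Z-score of median probe intensity.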

Point of comparison: GAAGACAA, “PBM 8-mer E-score” value -0.00129 ± 0.039. Against it:
- CTGTGATA — within error, -0.0471 ± 0.032
- AAGTGATG — higher, 0.0833 ± 0.02
- ACGTGATG — higher, 0.281 ± 0.036
- AGGTGATG — within error, -0.035 ± 0.048
- GTGTGATA — higher, 0.161 ± 0.094
- AAGTGATC — within error, 0.00227 ± 0.17
- GCGTGATA — higher, 0.157 ± 0.0055
- CCGTGATA — within error, -0.0612 ± 0.11
- ACGTGATA — higher, 0.373 ± 0.04
- ATGTGATA — higher, 0.259 ± 0.018
- CCGCCGCG — within error, -0.0114 ± 0.016
- CGACCTTA — lower, -0.135 ± 0.088
- AGTAACCA — within error, 0.0556 ± 0.031
- ACGCTAAA — within error, -0.0749 ± 0.18
- AAGGTTCG — within error, 0.00686 ± 0.047
- TCGGTAAA — within error, 0.0761 ± 0.071
- GCGTTCGA — lower, -0.0763 ± 0.0099
- CTACTAAC — higher, 0.279 ± 0.095
- GTCCTAAC — within error, -0.0552 ± 0.13
- TTACTAAA — higher, 0.109 ± 0.064
- GTACTAAA — within error, 0.0526 ± 0.051
- CTACTAAG — within error, -0.104 ± 0.13
- ATACTAAA — higher, 0.236 ± 0.0049
- ATACTAAC — higher, 0.159 ± 0.022
- ATCCTAAC — higher, 0.133 ± 0.071
- CTCCTAAC — higher, 0.24 ± 0.12
- CTCCAAAG — lower, -0.102 ± 0.047
- ATGGAACC — lower, -0.166 ± 0.054
- ACAGAACG — within error, -0.0169 ± 0.0023
- CAACCGGC — lower, -0.263 ± 0.061
- CAAATCAA — higher, 0.245 ± 0.008
- AAAATCAA — within error, 0.0163 ± 0.098
- GAAATCAA — higher, 0.138 ± 0.029
- GTCGGAAA — within error, -0.0618 ± 0.062
- ACAATACC — higher, 0.249 ± 0.069
- ACAATACA — within error, 0.106 ± 0.079
- ACAATACT — within error, 0.117 ± 0.14
- CTTGCTCC — lower, -0.0612 ± 0.0067
- CTGCATTA — within error, 0.0253 ± 0.0015
- GTGCATGA — higher, 0.265 ± 0.012
- ATGCATCA — higher, 0.254 ± 0.0073
- GTGCATCA — within error, 0.0702 ± 0.089
- CTGCATGA — lower, -0.175 ± 0.057
- ATGCATGA — higher, 0.244 ± 0.02
- GGGCATGA — within error, -0.0171 ± 0.012
- ATGCATGG — higher, 0.156 ± 0.079
- ATGCATTA — higher, 0.265 ± 0.055
- ATGCATTC — higher, 0.197 ± 0.016
- ATGCATCG — within error, 0.0483 ± 0.15
- ATGCATGC — higher, 0.203 ± 0.04
- CTGCTGTA — lower, -0.271 ± 0.066
- CGCTGCGC — within error, -0.152 ± 0.14
- CGAGCTCC — within error, 0.00928 ± 0.0055
- CAGGATTC — lower, -0.0901 ± 0.04
- AAGTCCGC — lower, -0.204 ± 0.041
- CCAAACCA — within error, 0.037 ± 0.03
- AGGGTGTG — within error, 0.0713 ± 0.066
- CAGTAACG — within error, -0.0368 ± 0.021
- CGAGCTGC — lower, -0.214 ± 0.048
- AACTCCGG — within error, -0.0587 ± 0.069
- AATTGGCA — higher, 0.139 ± 0.04
- TATTGGCA — higher, 0.243 ± 0.034
- CATTGGCA — within error, -0.0219 ± 0.039
- CGCGCCCA — within error, 0.0179 ± 0.03
- GTCGACAA — within error, 0.0204 ± 0.0078
- AAGAAGGG — higher, 0.213 ± 0.0093
- ACGTAAAG — higher, 0.281 ± 0.033
- ACGTAAAA — higher, 0.0973 ± 0.0094
- ACGTAAAT — higher, 0.0493 ± 0.0072
- ACAGGCGA — lower, -0.138 ± 0.092
- ACAGTATC — higher, 0.235 ± 0.0095
- ACAGTATG — higher, 0.135 ± 0.041
- ACAGTATA — higher, 0.134 ± 0.0089
- CACCTTCA — lower, -0.109 ± 0.0089
- CATGCTCG — higher, 0.188 ± 0.038
- CATGCTGA — higher, 0.169 ± 0.029
- AATGCTTA — higher, 0.194 ± 0.036
- CATGCTCA — higher, 0.281 ± 0.034
- CATGCTCC — higher, 0.18 ± 0.012
- CATGCTTA — higher, 0.246 ± 0.045
- GACATTAC — higher, 0.0651 ± 0.0097
- ATCATTTG — higher, 0.0683 ± 0.013
- CTTTCCGC — within error, -0.00053 ± 0.0035
- GTCGCATA — higher, 0.127 ± 0.004
- CAATCTCA — within error, 8e-05 ± 0.15
- CCCTATTC — higher, 0.0618 ± 0.016
- GATAAACA — within error, 0.138 ± 0.13
- GATAAAAC — higher, 0.141 ± 0.1
- CATAAAAA — higher, 0.213 ± 0.085
- TAAAAAAA — higher, 0.123 ± 0.0092
- TATAAAAA — higher, 0.258 ± 0.13
- GATAAAAA — higher, 0.242 ± 0.021
- GACCCCGC — within error, -0.0133 ± 0.0045
- CAAGCACC — within error, -0.0769 ± 0.043
- CAAGTAGC — within error, -0.0222 ± 0.13
- GGACGCGA — within error, -0.0617 ± 0.22
- CGAGAACC — within error, -0.00648 ± 0.079
- AAACATGA — higher, 0.187 ± 0.041
- AAACATGG — higher, 0.2074 ± 0.0013
- AAACATGT — higher, 0.315 ± 0.018
- CAACATGC — higher, 0.119 ± 0.023
- AAACATGC — higher, 0.248 ± 0.021
- GAACATGC — higher, 0.164 ± 0.015
- CCCATCGA — within error, -0.073 ± 0.074
- GTCTAGGA — lower, -0.0888 ± 0.0088
- AGCTCGAT — within error, -0.0955 ± 0.12
- AAGTGAGT — higher, 0.0792 ± 0.0081
- AAAGACAC — higher, 0.279 ± 0.032
- AATGACAG — within error, 0.103 ± 0.13
- CATGACAA — higher, 0.196 ± 0.036
- TAAGACAA — higher, 0.26 ± 0.04
- GATGACAC — within error, 0.0335 ± 0.0041
- CAAGACAA — higher, 0.123 ± 0.084
- AATGACAC — higher, 0.239 ± 0.013
- CATGACAC — higher, 0.29 ± 0.036
- CATGACAG — within error, 0.0777 ± 0.066
- AAAGACAA — higher, 0.2 ± 0.078
- AAAGACAG — higher, 0.091 ± 0.049
- CTCGCGTC — lower, -0.0607 ± 0.017
- GTTTGATA — within error, 0.157 ± 0.13
- GTACCAAA — within error, 0.104 ± 0.08
- GCGGGCCA — lower, -0.176 ± 0.11
- ACATCCGA — lower, -0.16 ± 0.072
- CACGTATG — within error, 0.0325 ± 0.16
- GGAGTTCA — within error, 0.024 ± 0.016
- CGCGGTTA — within error, -0.0113 ± 0.021
- ATCTTACG — within error, -0.013 ± 0.042
- AAGGAGCG — within error, -0.0544 ± 0.078
- AATGACAA — higher, 0.296 ± 0.089
- TATGACAA — higher, 0.22 ± 0.013
- GATGACAA — higher, 0.147 ± 0.014
- AGAAAAGC — higher, 0.121 ± 0.075
- AACACGTA — higher, 0.189 ± 0.04
- AACACGTG — higher, 0.4954 ± 0.001
- AACACGTC — within error, 0.0692 ± 0.09
- CACACGTC — within error, 0.0446 ± 0.022
- CACACGTA — within error, 0.0918 ± 0.056
- CACACGTG — higher, 0.4756 ± 0.0046
- AGGAAAAT — higher, 0.102 ± 0.051
- CTTGCCAA — within error, 0.0438 ± 0.04
- CTTTAAGA — within error, 0.0629 ± 0.086
- ACTCGATC — lower, -0.107 ± 0.06
- ATGGAGGC — within error, -0.00616 ± 0.011
- TTTATAAA — higher, 0.176 ± 0.057
- ACAACCCT — within error, -0.0273 ± 0.068
- ACAACCCC — higher, 0.257 ± 0.052
- CCAACCCC — within error, -0.0495 ± 0.05
- GCGTCGAA — within error, 0.00213 ± 0.017
- GGCATGCA — within error, 0.0781 ± 0.042
- AGCATGCA — higher, 0.335 ± 0.016
- CGCATGCA — higher, 0.175 ± 0.029
- AGCATGCC — higher, 0.12 ± 0.022
- CGCATGCC — higher, 0.141 ± 0.068
- CGCATGCG — higher, 0.277 ± 0.018
- AGCATGCT — higher, 0.165 ± 0.028
- AGCATGCG — higher, 0.326 ± 0.055
- TGCATGCA — higher, 0.201 ± 0.039
- CGCAATGC — within error, -0.0961 ± 0.12
- AGACACCC — lower, -0.159 ± 0.022
- CATTTGAC — within error, 0.0512 ± 0.021
- GCACATCC — within error, -0.00788 ± 0.08
- GCACATAC — within error, 0.0278 ± 0.096
- CCACATGG — higher, 0.366 ± 0.0054
- CAACATGG — higher, 0.171 ± 0.018
- GCACATGC — higher, 0.251 ± 0.032
- CCACATGC — higher, 0.327 ± 0.06
- ACACATGC — higher, 0.23 ± 0.089
- CCACATGA — higher, 0.24 ± 0.057
- CGACATGC — higher, 0.18 ± 0.013
- CCACATCG — lower, -0.114 ± 0.056
- GCACATGA — higher, 0.175 ± 0.065
- TCACATGA — higher, 0.229 ± 0.011
